# Sampled rows, rich in hits. Any-hit rate of the full collection: about 2.3%.
# A549 viability: kills or reduces viability of A549 cells in Nrf2 counter-screen | A549 ARE-Fluc cells, CellTiter-Fluor viability, 18-24 h | Potency, µM (doses to about 46 µM), without a hit: top-dose activity change, negative = cytotoxicity, actives largely listed as inhibitors | 390,000 compounds, 0.16% hits; further: potency means the concentration at half of the fitted maximal effect; on the % scale 0 is the no-effect control and ±100 the full control effect
#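 A549 ARE_Fluc cells in 5% FBS OPTI-MEM were exposed to compounds in concentration-response for 18-24 h at 37 deg C. Viability was read by CellTiter-Fluor fluorescence (Ex 405/Em 525) after 30 min, before the luciferase read.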
# mIDH1 inhibitor: human IDH1 R132H inhibition. IDH1-R132H enzyme, NADPH consumption, diaphorase/resazurin fluorescence. O75874. 390,000 compounds, 0.093% hits. Potency, µM (series often up to 76.6 µM), for inactives: at the highest dose activity change, negative = inhibition, most hits filed as inhibitors; further: potency means the concentration at half of the fitted maximal effect; on the % scale 0 is the no-effect control and ±100 the full control effect; nearly all actives have a fitted effect of over 65% in size
# Target sequence (O75874 whole entry R132H, stated change not applied): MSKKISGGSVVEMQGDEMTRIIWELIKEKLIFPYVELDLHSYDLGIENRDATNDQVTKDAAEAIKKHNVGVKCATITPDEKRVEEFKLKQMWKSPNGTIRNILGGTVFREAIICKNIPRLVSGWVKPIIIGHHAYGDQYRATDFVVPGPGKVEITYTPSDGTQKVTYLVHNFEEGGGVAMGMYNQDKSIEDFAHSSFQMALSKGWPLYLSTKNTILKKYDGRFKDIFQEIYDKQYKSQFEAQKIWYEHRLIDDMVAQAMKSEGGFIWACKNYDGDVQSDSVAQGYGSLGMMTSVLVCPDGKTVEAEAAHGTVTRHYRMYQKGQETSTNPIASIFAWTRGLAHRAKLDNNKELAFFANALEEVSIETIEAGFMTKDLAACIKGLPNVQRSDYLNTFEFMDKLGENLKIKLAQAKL
#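 IDH1-R132H (0.5 ug/mL dispensed) in pH 7.5 Tris buffer was preincubated 30 min with compound, then given a substrate mix of 0.016 mM NADPH and 2 mM alpha-KG for 80 min at room temperature; remaining NADPH was read by diaphorase/resazurin fluorescence.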
# Nrf2 ARE act: activators of Nrf2 (ARE) signaling | AREc32 ARE-luciferase reporter (MCF7-derived line), luminescence, 24 h | Potency, µM (highest dose often 46.1 µM), without a hit: top-dose activation, hits mostly activators | 410,000 compounds, 0.31% hits; further: potency means the concentration at half of the fitted maximal effect; % of control where 0% means no effect; nearly all actives have a fitted effect of over 65% in size
#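 Quantitative high-throughput format: AREc32 reporter cells, 1000 per well, received compound by pin transfer and were incubated 24 hr at 37 deg C, 5% CO2, before Steady-Glo luminescence detection.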
# Anesthetic bind: candidate novel general anesthetic via apoferritin binding; P02791; apoferritin/1-aminoanthracene competitive binding, fluorescence; Potency, µM (top dose mostly 77.5 µM), for inactives: at the top dose activity change, negative = displacement, actives largely listed as inhibitors; 350,000 compounds, 0.074% hits; further: potency means the concentration at half of the fitted maximal effect; on the % scale 0 is the no-effect control and ±100 the full control effect; nearly all actives have a fitted effect of over 20% in size
# Target sequence (P02791 2-175 limits assumed): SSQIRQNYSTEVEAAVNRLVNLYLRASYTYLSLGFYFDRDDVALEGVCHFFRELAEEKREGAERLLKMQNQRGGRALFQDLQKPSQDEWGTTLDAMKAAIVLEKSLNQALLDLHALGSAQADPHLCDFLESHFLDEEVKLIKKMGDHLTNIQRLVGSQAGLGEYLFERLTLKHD
#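 Probe: 1-aminoanthracene (50% saturated, PBS). Protein: horse-spleen apoferritin, 10 uM. Incubation: 10 min, room temperature. Detection: 380 nm excitation, 535 nm emission. Analysis: normalized response, four-parameter Hill.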
# Nrf2 block: blocks Nrf2 signaling; A549 ARE-Fluc reporter, luciferase luminescence, 18-24 h; Potency, µM (doses to about 46 µM), for inactives: at the highest dose activity change, negative = inhibition, hits mostly inhibitors; 360,000 compounds, 2.1% hits; AID 504444; further: potency means the concentration at half of the fitted maximal effect; on the % scale 0 is the no-effect control and ±100 the full control effect; nearly all actives have a fitted effect of over 60% in size
#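 Cells were seeded and rested 2 h, then exposed to compounds for 18-24 h. CellTiter-Fluor was read first as a viability measure. BugLite was added 15 min before the final luminescent read of ARE-luciferase activity in A549 cells.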
# Giardia kill: Giardia lamblia killing; Giardia lamblia trophozoite viability; activity change, % at 7.66 µM, hits read low; 340,000 compounds, 0.15% hits; in the data active means activity change below about -80%; inconclusive means between about -30% and that limit;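 further: parasites exposed to compound for two days anaerobically before the ATP read; on the % scale 0 is the no-effect control and ±100 the full control effect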
#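 Compounds were tested on trophozoites seeded at 100 cells/well and held 48 hrs at 37 deg C anaerobically. An ATP-based luminescent kit measured the remaining live cells.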
# Starred values were filed as active, the others as inactive; ? = inconclusive; . = not tested or not shown; [ ] = remark or other dose. Unless noted, the call rests on the fitted dose curve; in most records, active means well fitted curve in the direction sought with a large enough effect; inconclusive means small, poorly fitted or top-dose-only effect, or another doubt; inactive means no such curve, though single readings can be large; an effect the other way counts as inactive or inconclusive.
SMILES,A549 viability,mIDH1 inhibitor,Nrf2 ARE act,Anesthetic bind,Nrf2 block,Giardia kill
Cc1ccc(-c2nn3c(C)nnc3s2)cc1NC(=O)c1ccc(-c2ccc(Cl)cc2Cl)o1,21µM*,1%,-1%,-19%,?,-4
CCCCCOc1ccc(CSC(=N)N)cc1[N+](=O)[O-],-20%,2%,19%,8.9µM*,.,-1
CC(=O)Nc1nc(C)nc(-c2ccccc2OC(C)=O)n1,0%[1.84 µM],7%,1%,27%,8%,3
COc1ccc(Cl)cc1NC(=O)NC1CCCCC1,-4%,5%,2%,-9%,-9%,-9
Cc1cc(C2(c3ccc(O)c(C)c3)OC(=O)c3ccccc32)ccc1O,-3%,?,3%,-3%,10%,27
Cc1ccc(C)c(NC(=O)c2cc(S(=O)(=O)NCCC3=CCCCC3)ccc2F)c1,8%,-8%,1%,-4%,.,.
CSc1ccc(CNC(=O)c2sc3ncnc(N(C)C4CCCCC4)c3c2C)cc1,-10%,9%,-2%,-10%,.,.
N#Cc1ccc(NC(=O)C2Cc3ccccc3CN2S(=O)(=O)c2ccc(F)cc2)cc1 (configuration not stated),?,.,6%,-3%,23µM*,.
COc1ccc(CNC(=O)Cc2ccc(NC(=O)N3CCSc4ncccc43)cc2)cc1OC,3%,-15%,1%,5%,?,.
COc1ccc(C2Nc3ccccc3C(=O)N2Cc2ccccc2)cc1Oc1ccc(NC(C)=O)cc1 (configuration not stated),-11%,.,.,.,?,.
O=S1(=O)CC(N2CCN(CCO)CC2)CN1C1CCCCC1 (configuration not stated),.,.,0%,.,.,.
c1ccc(COc2ncnc3c2ncn3CCCNC2CCN(Cc3ccccc3)CC2)cc1,.,8%,-5%,.,.,.
Cc1cc(C)cc(Cn2ncc3c4sc(C)cc4n(C)c3c2=O)c1,-11%,.,.,.,4%,.
Cc1ccnc(OC(C(=O)O)C(OCCc2ccccc2)(c2ccccc2)c2ccccc2)n1 (configuration not stated),-25%,-6%,0%,-7%,?,-5
COc1ccc(CCN2C(=O)c3oc4cc(C)cc(C)c4c(=O)c3C2c2ccc(F)cc2)cc1OC (configuration not stated),3%,.,0%,-1%,10%,.
COc1nc(N/N=C/c2cc3c(cc2Br)OCO3)nc(N2CCOCC2)n1,13%,3%,2%,-8%,16µM*,23
O=C(c1ccc2c(c1)OCCO2)C1CCN(S(=O)(=O)c2ccccc2F)CC1,-21%,6%,0%,1%,13µM*,10
COc1cc(OC)cc(C2=Nn3c(nnc3-c3cccc(OC)c3)SC2)c1,-4%,.,.,-5%,-30%,.
N#C/C(=C/c1ccc(Sc2nc3ccccc3[nH]2)o1)c1cccc(F)c1,26µM*,0%,18%,0%,21µM*,0
Cc1ccc(S(=O)(=O)Nc2ccc3c(c2)CCC3)cc1,?,0%,0%,?,12µM*,5
CCOC(=O)C[n+]1c(C)csc1C,2%,3%,0%,6%,0%,13
O=C(Nc1nc2c(F)cccc2s1)c1ccco1,1%,0%,7.1µM*,-13%,?,-16
N#CC1=C(S)N(c2ccccc2)C(c2ccc(-c3cccc(Cl)c3)o2)NC1=O (configuration not stated),-1%,41µM*,21%,-16%,-14%,-15
O=C(NCc1ccc(Cl)cc1)C(=O)NCC(c1cccnc1)N1CCN(c2ccc(F)cc2)CC1 (configuration not stated),-21%,8%,4%,-8%,21µM*,-7
COc1cccc(CN(C)CC(=O)Nc2ccccc2C(=O)Nc2ccccc2)c1OC,?,20%,3%,-1%,23µM*,23
SMILES,A549 viability,mIDH1 inhibitor,Nrf2 ARE act,Anesthetic bind,Nrf2 block,Giardia kill
COc1ccc(OC)c(S(=O)(=O)NCCc2sc(C)nc2C)c1,-1%,-13%,-2%,5%,.,.
O=C(/C=C/c1c(F)cccc1Cl)c1ccc(O)cc1,-3%,3%,13µM*,-10%,-15%,16
COc1ccc2c(c1)-c1c(sn(-c3ccccc3)c1=S)C(C)(C)N2,-5%,-5%,5%,-6%,-6%,-23
O=C(c1cc(-c2ccc(Br)cc2)n[nH]1)N1CCN(C(=O)c2ccccc2Br)CC1,-14%,-5%,6%,-17%,26µM*,38
O=C(O)CCC(=O)Nc1nnc(C(F)(F)F)s1,0%,3%,0%,-5%,.,-17
Cc1ccc(S(=O)(=O)Nc2ccc3c(c2)OCCO3)cc1C,9%,7%,0%,?,-10%,6
O=S1(=O)Nc2c(cc(Cl)c3ccc(Cl)nc23)-c2ccccc21,-3%,.,.,.,19%,-16
CNC(=O)C1CCC(Cn2c(=O)c3sccc3n(CC(=O)Nc3ccc(C)c(C)c3)c2=O)CC1 (configuration not stated),-17%,-13%,0%,-14%,23µM*,.
CCCn1c2ccccc2c2cnn(CC(=O)NCc3ccccc3Cl)c(=O)c21,3%,8%,0%,26%,-6%,.
CC1(C)CC(=O)C(C2C3=C(CC(C)(C)CC3=O)Oc3c(Br)cc(Br)cc32)=C(O)C1 (configuration not stated),?,-5%,0%,-1%,23µM*,0
O=C(Nc1ccccn1)c1csc2c1CCCC2,11%,-1%,5µM*,?,?,-4
c1csc(C2=Nn3c(nnc3-c3ccncc3)SC2)c1,-4%,-1%,3%,-9%,16µM*,4
O=C(/C=C/c1cn(-c2ccccc2)nc1-c1cccnc1)N1CCCC1,?,2%,4%,-15%,-18%,-6
O=C(CSc1nc2ccccc2n1S(=O)(=O)c1cccc([N+](=O)[O-])c1)NCCc1ccccc1,?,3%,0%,-8%,18µM*,-1
O=C(CSc1nnc(-c2cccnc2)o1)c1cc2ccccc2oc1=O,-1%,1%,7.1µM*,-5%,.,-10
Cc1cc(C(=O)CSc2nc3ccc(Cl)cc3[nH]2)c(C)n1C,-10%,6%,1%,-23%,-7%,-2
COc1ccc(NC(=O)COc2ccc(N(C)S(=O)(=O)c3ccc(Cl)cc3)cc2)cc1,-16%,2%,-1%,.,13µM*,-23

# Source: PubChem
